Experimental findings from PubChem BioAssay (NCI) are described below.

Some test systems named below: HCT-15 colon; HT29 colon; U251 CNS; PC-3 prostate; SK-MEL-5 melanoma; UACC-62 melanoma; LOX IMVI melanoma; SK-MEL-28 melanoma; SK-MEL-2 melanoma; EKVX NSCLC; SN12C renal; UO-31 renal; TK-10 renal; ACHN renal; CAKI-1 renal; A498 renal; CCRF-CEM leukemia; MOLT-4 leukemia; SNB-19 CNS.
What all share (assay): NCI-60 one-dose screen, 48 h (100 = growth as untreated, 0 = no growth, -100 = all killed)
Conditions in all cases: 10 µM unless noted

About 83,000 compounds went through this panel and 20% of them were active in at least one assay; those are over-represented in the sample as a whole.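 Single-concentration screen, 48 h exposure, 96-well plates. Endpoint: percent growth. Below 10 = active.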 Values without a mark were called inactive. Calls of active or inactive are those of the source.

Regarding `COc1ccc(-c2nc(/C=N/Nc3cc(C)nc4ccc(Cl)cc34)c(C)o2)cc1`, the growth in the assay with HCT-15 colon was -91.5% (active); with HT29 colon, -96.1% (active); in the assay with U251 CNS, -95.9% (active); with PC-3 prostate, -73.1% (active); with SK-MEL-5 melanoma, 57%; in the assay on UACC-62 melanoma, 14.5%. Moreover, the growth is -97% (active) with LOX IMVI melanoma; -41.3% (active) in the assay with SK-MEL-28 melanoma; 101% with SK-MEL-2 melanoma; -19.4% (active) in the assay with EKVX NSCLC; -92.9% (active) in the assay on SN12C renal; -98.4% (active) in the assay on UO-31 renal. In addition, the growth is -36.1% (active) in the assay with TK-10 renal; -100% (active) in the assay with ACHN renal; -85.6% (active) in the assay with CAKI-1 renal; 73% in the assay on A498 renal; -54.3% (active) with CCRF-CEM leukemia; -46.7% (active) with MOLT-4 leukemia.

As to `O=C(CSc1nc2ccccc2[nH]1)c1ccc(N2CCOCC2)cc1`, the growth in the assay with HCT-15 colon is 99.4%; in the assay with HT29 colon, 113%; with SNB-19 CNS, 98.7%; in the assay with U251 CNS, 103%; in the assay with SK-MEL-5 melanoma, 105%; in the assay on UACC-62 melanoma it was 97.1%. The growth in the assay on LOX IMVI melanoma was 94.8%; with SK-MEL-28 melanoma, 114%; in the assay on SK-MEL-2 melanoma, 113%; in the assay on EKVX NSCLC, 80.4%; with SN12C renal it was 105%; with UO-31 renal it was 85.5%. For the same compound, the growth in the assay with TK-10 renal was 118%; in the assay on ACHN renal, 105%; with CAKI-1 renal, 99%; in the assay with A498 renal, 85.8%; in the assay on CCRF-CEM leukemia, 103%; in the assay with MOLT-4 leukemia it was 135%.

In the case of `CCN(CC)c1ccc(N=O)cc1`, the growth is 3.87% (active) in the assay with HCT-15 colon; -3.9% (active) in the assay on HT29 colon; 93.1% in the assay on SNB-19 CNS; 42.9% in the assay on U251 CNS; 87.2% with SK-MEL-5 melanoma; 73.4% with UACC-62 melanoma. Further, the growth in the assay on LOX IMVI melanoma was 15%; with SK-MEL-28 melanoma, 88.3%; with SK-MEL-2 melanoma, 90.8%; in the assay with EKVX NSCLC, 91.1%; in the assay on SN12C renal, 56.3%; with UO-31 renal it was 26%. For the same compound, the growth is 47.3% with TK-10 renal; 6.07% (active) in the assay on ACHN renal; -13.4% (active) in the assay with CAKI-1 renal; 21.4% in the assay with CCRF-CEM leukemia; 44.9% in the assay with MOLT-4 leukemia.

`CC(C)(C)n1cc(-c2ccnc(NCCCNS(=O)(=O)c3ccc(C(F)(F)F)cc3)c2)c(-c2cccc(O)c2)n1`: the growth with HCT-15 colon was -55.6% (active); with HT29 colon, 2.27% (active); in the assay on SNB-19 CNS, 6.04% (active); with U251 CNS it was 12.9%; with SK-MEL-5 melanoma, 16.7%; in the assay with UACC-62 melanoma, 48.7%. Further, the growth with LOX IMVI melanoma is -81.8% (active); in the assay on SK-MEL-28 melanoma, -48.3% (active); in the assay on SK-MEL-2 melanoma, 0.948% (active); with EKVX NSCLC, 36.3%; in the assay with SN12C renal it was 40.3%; with UO-31 renal, 40.7%. Also, the growth in the assay with ACHN renal is 25.3%; with CAKI-1 renal, 37.8%; in the assay on A498 renal, 60.1%; with CCRF-CEM leukemia it was 21.4%; in the assay with MOLT-4 leukemia it was 2.23% (active).

Consider `COc1cc([N+](=O)[O-])c2ncccc2c1O`, for which the growth was 4.36% (active) in the assay on HCT-15 colon; 44.6% with HT29 colon; 6.29% (active) with SNB-19 CNS; 53.3% in the assay with U251 CNS; -59.4% (active) with SK-MEL-5 melanoma; 15.8% in the assay with UACC-62 melanoma. In addition, the growth is 66% in the assay with LOX IMVI melanoma; 28.5% in the assay on SK-MEL-28 melanoma; 4.77% (active) in the assay with SK-MEL-2 melanoma; 105% with EKVX NSCLC; 33.7% with SN12C renal; 25.6% in the assay on UO-31 renal. For the same compound, the growth in the assay on TK-10 renal was 89.2%; in the assay on ACHN renal it was 88.8%; in the assay with CAKI-1 renal it was 82.9%; in the assay with CCRF-CEM leukemia, 61.3%; in the assay on MOLT-4 leukemia, 119%.

As to `COc1ccc(Cn2cc3c(c2-c2cc(OC)c(OC)c(OC)c2)CCc2cnoc2-3)cc1`, the growth in the assay on HCT-15 colon was 17.5%; in the assay with HT29 colon, 11%; in the assay with U251 CNS it was 29.3%; in the assay with PC-3 prostate it was 25.7%; with SK-MEL-5 melanoma it was 17%; in the assay with UACC-62 melanoma, 40.5%. Further, the growth in the assay with LOX IMVI melanoma was 38.1%; in the assay on SK-MEL-28 melanoma it was 45%; with SK-MEL-2 melanoma, 42.8%; in the assay on EKVX NSCLC, 34.8%; in the assay on SN12C renal it was 34.6%; with UO-31 renal, 30.4%. Moreover, the growth with TK-10 renal was 73.8%; with ACHN renal, 33.1%; with CAKI-1 renal, 21.2%; with A498 renal, 3.83% (active); in the assay with CCRF-CEM leukemia, 12.9%; in the assay on MOLT-4 leukemia, 23.3%.

Regarding `COC(=O)C(Sc1ccc(Cl)cc1)C1SC(=S)N(Cc2ccccc2)C1=O` (configuration not stated), the growth with HCT-15 colon was 73.9%; in the assay with HT29 colon it was 111%; in the assay on SNB-19 CNS, 92.6%; in the assay with U251 CNS, 90.3%; in the assay with SK-MEL-5 melanoma, 101%; in the assay with UACC-62 melanoma it was 99.1%. In addition, the growth with LOX IMVI melanoma was 74.9%; in the assay on SK-MEL-28 melanoma, 109%; with SK-MEL-2 melanoma it was 96.3%; in the assay on SN12C renal, 82.3%; with UO-31 renal, 60.2%; in the assay on TK-10 renal it was 115%. Besides, the growth with ACHN renal was 97.6%; in the assay on CAKI-1 renal, 100%; in the assay on CCRF-CEM leukemia it was 20.5%; in the assay on MOLT-4 leukemia it was 62.1%.

Turning to `CCN(CC)CCCNc1nccc2ccc(Cl)cc12`, the growth is 104% with HCT-15 colon; 96.9% with HT29 colon; 96.8% with U251 CNS; 73.6% in the assay on PC-3 prostate; 99.3% in the assay with SK-MEL-5 melanoma; 108% in the assay on UACC-62 melanoma. The growth in the assay on LOX IMVI melanoma is 94.7%; in the assay with SK-MEL-28 melanoma, 117%; in the assay with SK-MEL-2 melanoma it was 114%; in the assay with EKVX NSCLC it was 103%; with SN12C renal, 99.6%; in the assay with UO-31 renal, 94.7%. Moreover, the growth was 99.8% with TK-10 renal; 112% in the assay on ACHN renal; 108% with CAKI-1 renal; 97.9% in the assay on A498 renal; 93.1% in the assay on CCRF-CEM leukemia; 103% with MOLT-4 leukemia.

Take `NC(=O)c1c(NC(=S)Nc2ccc(OC(F)(F)F)cc2)sc2c1CCC1(C2)OCCO1`: the growth with HCT-15 colon is 97.5%; with HT29 colon, 95.6%; with SNB-19 CNS, 97.5%; in the assay on U251 CNS, 97.2%; in the assay on SK-MEL-5 melanoma it was 98.2%; with UACC-62 melanoma it was 77.1%. Further, the growth with LOX IMVI melanoma is 98%; in the assay on SK-MEL-28 melanoma it was 104%; with SK-MEL-2 melanoma it was 93.9%; in the assay with EKVX NSCLC it was 93.1%; with SN12C renal, 95.4%; in the assay with UO-31 renal, 88%. Besides, the growth was 106% with TK-10 renal; 99.9% in the assay on ACHN renal; 93.6% in the assay on CAKI-1 renal; 90.4% in the assay with A498 renal; 93.8% with CCRF-CEM leukemia; 87.3% in the assay with MOLT-4 leukemia.
